Results reported in PubChem BioAssay AID652058 (Broad Institute, 2013).
Screen size: about 1,200 compounds; about 870 (72%) were called active. Not shown: some 3% with an inconclusive outcome.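 The calls were made as follows: active = every test run fits a falling curve whose half-maximal concentration is at most twice the top valid dose; inconclusive = runs disagree, or flat 30 to 70% inhibition, or poor fit; inactive = every run inactive: flat, rising or weaker potency.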 So high a share suggests a set chosen from earlier hits. Not all results are given here. Entries with a potency or affinity are not part of this list.

Experiment: ZM109 Env clade C HIV-1 fusion inhibitors, dose response, HeLa effector, CEM target cells, luciferase, cherry-pick (AID 652058)
Settings: HeLa Env/CEM cell fusion, 16-24 h; series mostly up to 35 µM

Activity change, negative = inhibition, inactive:
CCOC(=O)[C@@H]1[C@H]2COc3cc(OC)ccc3[C@H]2N2C(=O)N(c3cccc(F)c3)C(=O)[C@@]12C
O=C(C[C@@H]1C[C@@H]2c3cc(NC(=O)Nc4ccccc4)ccc3O[C@@H]2[C@@H](CO)O1)NCc1ccccc1
O=C(C[C@@H]1C[C@@H]2c3cc(NS(=O)(=O)c4ccc(F)cc4)ccc3O[C@@H]2[C@H](CO)O1)NCc1ccccc1F
O=C(C[C@@H]1C[C@@H]2c3cc(NC(=O)c4ccc5c(c4)OCO5)ccc3O[C@@H]2[C@@H](CO)O1)NCc1ccc(Oc2ccccc2)cc1
COc1ccccc1CNC(=O)C[C@H]1C[C@@H]2c3cc(NC(=O)c4cccnc4)ccc3O[C@@H]2[C@@H](CO)O1
COC(=O)Cn1cnc2c(Cl)nc(F)nc21
CN(C)C(=O)C[C@@H]1C[C@H]2c3cc(NS(=O)(=O)c4ccc(F)cc4)ccc3O[C@H]2[C@H](CO)O1
CN(C)C(=O)C[C@@H]1C[C@@H]2c3cc(NS(=O)(=O)c4ccc(F)cc4)ccc3O[C@@H]2[C@@H](CO)O1
O=C(C[C@@H]1C[C@H]2c3cc(NC(=O)C4CCC4)ccc3O[C@H]2[C@H](CO)O1)NCC(F)(F)F
O=C(C[C@H]1C[C@H]2c3cc(NC(=O)C4CCC4)ccc3O[C@H]2[C@@H](CO)O1)NCc1ccc2c(c1)OCO2
O=C(C[C@H]1C[C@@H]2c3cc(NC(=O)C4CCOCC4)ccc3O[C@@H]2[C@H](CO)O1)NCc1ccccc1
CCCNC(=O)C[C@@H]1C[C@@H]2c3cc(NC(=O)CN(C)C)ccc3O[C@@H]2[C@H](CO)O1
CCCNC(=O)C[C@@H]1C[C@@H]2c3cc(NC(=O)Cc4ccncc4)ccc3O[C@@H]2[C@H](CO)O1
CC(=O)OC1c2ccccc2C(=O)N1c1ccccc1C (stereo not drawn)
O=C(COC(=O)c1cccc(S(=O)(=O)N2CCOCC2)c1)NCc1ccccc1
Cc1ccc(S(=O)(=O)N(C)c2ccc(C(=O)N3CCN(Cc4ccc5c(c4)OCO5)CC3)cc2)cc1
c1ccc(CSc2nnc([C@@H]3CCCN3)o2)cc1
Cc1nnc(SC(=O)N2c3ccccc3Sc3ccccc32)s1
Cc1ccccc1-n1c(=O)c2ccccc2n2cnnc12
O=c1c2ccccc2nnn1CSc1nnc(COc2ccc(Cl)cc2)n1Cc1ccco1
O=C(CNC(=O)c1cccc(-n2cccc2)c1)Nc1ccccc1Br
Cc1ccc(S(=O)(=O)N[C@@H]2CC[C@H](CCNC(=O)c3ccccc3F)O[C@H]2CO)cc1
COc1cccc(S(=O)(=O)N[C@H]2CC[C@@H](CCN)O[C@@H]2CO)c1
COc1ccccc1S(=O)(=O)N[C@H]1CC[C@H](CC(=O)N2CCN(C)CC2)O[C@H]1CO
O=C(NCC[C@@H]1CC[C@@H](NS(=O)(=O)c2ccccc2F)[C@@H](CO)O1)c1ccc(F)cc1
COc1cc(-c2cc(OC)c(O)c(OC)c2)cc(OC)c1O
Cc1ccc(C2Oc3ccccc3C3=C2C(c2cccs2)n2ncnc2N3)cc1 (stereo not drawn)
O=C(NCCCN1CCc2ccccc2C1)Nc1ccc(Cl)cc1
O=C(CN1CCCN(Cc2ccc(F)cc2Cl)C1=O)NC1CCCCCCC1
CCN(CC)S(=O)(=O)c1cccc(S(=O)(=O)c2cccc(S(=O)(=O)N(CC)CC)c2)c1
CS(=O)(=O)N(Cc1ccc(Cl)cc1)c1ccc(C(=O)NCCC2=CCCCC2)cc1
CCCNC(=O)C[C@H]1C[C@H]2c3cc(NC(=O)Cc4ccncc4)ccc3O[C@H]2[C@H](CO)O1
COc1ccc2c3c([nH]c2c1)[C@H](CO)N(C(=O)Nc1cccc(F)c1)CC31CCN(S(=O)(=O)c2ccccc2)CC1
COc1ccc(S(=O)(=O)N[C@@H]2CC[C@@H](CC(=O)NCCc3ccncc3)O[C@@H]2CO)cc1
CCCCOc1ccc(S(=O)(=O)Nc2cccnc2)cc1
CC(=O)c1ccc(S(=O)(=O)N2CCN(c3nc4c(C)c(C)ccc4cc3C#N)CC2)cc1
O=C(Nc1nc2ccccc2[nH]1)c1ccccc1F
Cc1ccc(NC(=O)c2ccc(OCC3CCCO3)cc2)cc1Cl (stereo not drawn)
O=C(COc1ccc(-n2cnnn2)cc1)Nc1ccc(F)c(F)c1
O=C(Nc1ccc(Cl)cc1)Nc1cccc(C(=O)O)c1
COC(=O)[C@H](Cc1ccccc1)NC(=O)Cn1cnc(C(=O)Nc2ccc(C)c(C)c2)n1
Cc1ccc(NC(=O)c2ccc(CN3CCc4ccccc4C3)cc2)cc1
Cn1c(CN2CCCCC2)nc2cc(NC(=O)c3ccc(Cl)cc3)ccc21
